In PubChem BioAssay AID890 (National Center for Advancing Translational Sciences (NCATS), 2007):
Several values for one entry are separate records, joined by “and”; a condition that tells them apart may be missing. Equal values may be shown once. Activity calls are given as the source filed them. A call without a number means that no potency is given here. Calls come from the whole dose curve; as a rule, active = well fitted activation curve with a large enough effect; inactive = flat fitted curve, though single readings scatter.

Assay: Confirmation Concentration-Response Assay for Epigenetic Modulators
Conditions: murine C127i cells, silenced GFP reporter derepression, imaging; series mostly up to 46 µM
Source text: NIH Molecular Libraries Screening Centers Network [MLSCN] NIH Chemical Genomics Center [NCGC] MLSCN Grant: 1 X01 MH079860-01 Assay Provider: Elisabeth D. Martinez, University of Texas SW Medical Center NCGC Assay Overview: The Locus Derepression assay detects the derepression of a GFP reporter that is stably integrated in a region of the genome of murine c127i mammary cells that is presumably silenced. GFP transcription in this construct is controlled by a CMV promoter, which normally is strong and constitutively active. However, this line was selected for lack of constitutive expression of the GFP protein. GFP production can be induced by incubating the cells with histone deacetylase or DNA methyltransferase inhibitors. Compounds that cause derepression of the locus to express GFP are identified by enumerating GFP positive cells using a laser-scanning microplate cytometer.
NCGC Assay Protocol Summary: Two hundred and fifty cells in 5 uL per well were dispensed into black, clear-bottom 1536-well plates. Twenty-three nL compound was transferred to the assay plate and cells were incubated 30 hours at 37 C. Medium was removed, cells were washed two times with PBS, and GFP-positive cells were enumerated as fluorescent objects between the sizes of 20 to 120 um width and depth using a laser-scanning microplate imager (Acumen Explorer Ex3, TTP Labtech) Keywords: NIH Roadmap, MLSCN, MLI, MLSMR, qHTS, NCGC, qHTS, HDAC, DNMT, HAT, DNA methyltransferases, histone acetyl transferases, histone deacetylases

Question: With `CCCCC1CC1C(=O)Nc1ccc(OC)c(OC)c1` (stereo not given) as the molecule, how does the Potency read?
Answer: 14.3 µM (active)

Question: For `Cc1cc(C)n(-c2nc(NC(C)(C)C)nc(NC(C)(C)C)n2)n1`, which Potency is on record?
Answer: inactive

Question: With `CC(C)C(=O)NC(c1cccs1)c1cc(Cl)c2cccnc2c1O` (stereo not given) as the molecule, how does the Potency read?
Answer: inactive

Question: Which Potency does the source give for `Cc1cc(C)n(-c2nc(NC(C)C)nc(NC(C)C)n2)n1` here?
Answer: inactive

Question: For `COc1ccc(C(NC(=O)C(C)C)c2ccc3cccnc3c2O)cc1` (stereo not given), which Potency is on record?
Answer: 7.83 µM (active)

Question: Which Potency does the source give for `CC(C)C(=O)NC(/C=C/c1ccccc1)c1cc([N+](=O)[O-])c2cccnc2c1O` (stereo not given) here?
Answer: inactive

Question: With `COCc1cc(CN2CCN(C)CC2)c(O)c2ncccc12` as the molecule, how does the Potency read?
Answer: 37.6 µM (active)

Question: For `CC(C)C(=O)NC(c1ccco1)c1ccc2cccnc2c1O` (stereo not given), which Potency is on record?
Answer: 7.57 µM (active) and 4.6 µM (active)

Question: For `CC(C)C(=O)NC(c1ccco1)c1cc([N+](=O)[O-])c2cccnc2c1O` (stereo not given), which Potency is on record?
Answer: inactive

Question: Which Potency does the source give for `COc1ccc(NC(c2ccccn2)c2ccc3cccnc3c2O)cc1` (stereo not given) here?
Answer: inactive

Question: With `O=Nc1ccc(O)c2ncccc12` as the molecule, how does the Potency read?
Answer: 2.78 µM (active)

Question: Which Potency does the source give for `CC(C)C(=O)NC(c1ccc(N(C)C)cc1)c1ccc2cccnc2c1O` (stereo not given) here?
Answer: 8.14 µM (active)

Question: Which Potency does the source give for `CC(C)C(=O)NC(c1ccc(C(C)C)cc1)c1cc(Cl)c2cccnc2c1O` (stereo not given) here?
Answer: inactive

Question: With `CCOCc1ccc(O)c2ncccc12` as the molecule, how does the Potency read?
Answer: 4.97 µM (active)

Question: With `CN1CCN(Cc2cc(Cl)c3cccnc3c2O)CC1` as the molecule, how does the Potency read?
Answer: 6.08 µM (active)

Question: Which Potency does the source give for `Cc1cc(NC(c2ccccn2)c2ccc3cccnc3c2O)no1` (stereo not given) here?
Answer: 8 µM (active)

Question: With `CCN1CSC(=S)N(CC)C1` as the molecule, how does the Potency read?
Answer: 7 µM (active)

Question: Which Potency does the source give for `Oc1c(C(Nc2ccccn2)c2ccccn2)ccc2cccnc12` (stereo not given) here?
Answer: 36.2 µM (active)

Question: Which Potency does the source give for `c1ccc(Nc2nc(Nc3ccccc3)nc(-n3cccn3)n2)cc1` here?
Answer: inactive

Question: Which Potency does the source give for `O=C(CSc1cccc2cccnc12)N1CCCC1` here?
Answer: 8.94 µM (active)

Question: With `S=C1SCN(C2CCCC2)CN1Cc1ccco1` as the molecule, how does the Potency read?
Answer: inactive

Question: With `Cc1ccc(N=Nc2ccc(O)c3ncccc23)cc1C` as the molecule, how does the Potency read?
Answer: inactive

Question: Which Potency does the source give for `O=C(CSc1cccc2cccnc12)Nc1ccccc1` here?
Answer: inactive

Question: With `CC(/C=C/C(=O)NO)=C\[C@@H](C)C(=O)c1ccc(N(C)C)cc1` as the molecule, how does the Potency read?
Answer: 1.12 µM (active)

Question: Which Potency does the source give for `O=C1OCCC1Sc1cccc2cccnc12` (stereo not given) here?
Answer: 7.44 µM (active)

Question: Which Potency does the source give for `COc1ccc(C)cc1NC(c1ccccn1)c1ccc2cccnc2c1O` (stereo not given) here?
Answer: inactive

Question: Which Potency does the source give for `O=C(CSc1cccc2cccnc12)NCc1ccccc1` here?
Answer: inactive

Question: With `CCNc1nc(NCC)nc(-n2cc(C(=O)c3cc(Cl)ccc3O)cn2)n1` as the molecule, how does the Potency read?
Answer: inactive

Question: For `CN(C)C(=O)CSc1cccc2cccnc12`, which Potency is on record?
Answer: 6.96 µM (active)

Question: With `Cc1cc(C)n(-c2nc(NC(C)C)nc(NC(C)(C)C)n2)n1` as the molecule, how does the Potency read?
Answer: inactive

Question: For `O=C(Oc1cccc2cccnc12)c1ccc(Br)o1`, which Potency is on record?
Answer: 14.6 µM (active)

Question: For `Cc1cc(C)n(-c2nc(N(C)C)nc(N(C)C)n2)n1`, which Potency is on record?
Answer: inactive

Question: With `COC(=O)c1cccc(NC(c2ccccn2)c2ccc3cccnc3c2O)c1` (stereo not given) as the molecule, how does the Potency read?
Answer: inactive

Question: For `Oc1c(C(Nc2ccccn2)c2ccco2)cc(Cl)c2cccnc12` (stereo not given), which Potency is on record?
Answer: inactive

Question: For `O=C(CC(c1ccco1)S(=O)(=O)c1ccccc1)c1ccc(F)cc1` (stereo not given), which Potency is on record?
Answer: inactive

Question: For `Cc1ccc2ccc(C(Nc3cccc(Cl)c3)c3ccccn3)c(O)c2n1` (stereo not given), which Potency is on record?
Answer: inactive

Question: For `c1cnn(-c2nc(N3CCOCC3)nc(N3CCOCC3)n2)c1`, which Potency is on record?
Answer: inactive

Question: With `Oc1c(C(Nc2ccccc2C(F)(F)F)c2ccccn2)ccc2cccnc12` (stereo not given) as the molecule, how does the Potency read?
Answer: inactive

Question: With `Oc1ccc(COCc2ccccc2)c2cccnc12` as the molecule, how does the Potency read?
Answer: inactive

Question: Which Potency does the source give for `COc1ccc(C(=O)NC(c2ccco2)c2cc(Cl)c3cccnc3c2O)cc1` (stereo not given) here?
Answer: inactive
